Percent Effect data for 20 compounds are collected here from ChEMBL document CHEMBL3988442, “University of Dundee, Small-Polar-MMV Screening Library” (2021).

For the test, the target named is AMP-activated protein kinase, AMPK (Homo sapiens) (UniProt P54646+O43741+P54619+Q9UGJ0+Q9Y478+Q13131+Q9UGI9). Nature of the test: AMP-dependent Kinase enzyme assay. An in vitro enzyme assay that detects ADP turnover that is directly proportional to AMPK activity. This uses naive AMPK that is activated during the assay with MK-8722. Set-up: scale not given: direction of the effect not stated beside the values. The format is functional. The following applies: 30 µM.
Take `CSCCC(NC(=O)c1ccco1)C(=O)N(C)Cc1ccsc1` (stereo not given): the Percent Effect is -5.54%.
As for `CCN1CC(c2ccccc2)CC2(CCN(Cc3ncc[nH]3)CC2)C1` (stereo not given), the figure is -6.2%; as for `CC(C)N1CCC(NC(=O)c2cn(-c3ccc(F)cc3)nn2)C1` (stereo not given), -3.78%.
For `CC(C)C(NC(=O)C1CCCC1)c1cc(O)nc(-c2cccnc2)n1` (stereo not given), the Percent Effect was determined as 0.00151%.
In the case of `CN(C)c1cccc(C(=O)Nc2cnn(CC(N)=O)c2)c1`, the Percent Effect turned out to be 3.58%.
As for `Cc1noc(C(C)C)c1C(=O)N1CCC(n2cccn2)CC1`, the Percent Effect came to 4.03%.
As for `CCNC(=O)C1CCN(Cc2ccc(C(=O)Nc3cnns3)cc2)C1` (stereo not given), the figure is 1.07%; as for `CC(=O)N1CCc2c(nc(N(C)C)nc2NCCCn2ccnc2)C1`, 2.43%.
As for `Cc1nccn1[C@@H]1CC[C@@H](N(C)S(=O)(=O)c2ccc(F)cc2)[C@H]1O`, the figure is 27.2%.
Consider `O=C(Cn1[nH]c2ccccc2c1=O)N1CCCC(CC2CC2)(C(=O)O)C1` (stereo not given), for which the Percent Effect was -3.39%.
As for `Nc1nccc(N2CCC(c3cc(Cc4ccccc4)n[nH]3)CC2)n1`, the figure is 4.14%; as for `COc1ccc(-c2cc3nc(CCNC(=O)C4CC4)nn3cn2)cc1`, -2.76%; as for `CCCN(CC(=O)N(C)C)C(=O)c1ccc(-c2nc(C)cs2)cc1`, 4.25%.
In the case of `Cc1nn2cccnc2c1C(=O)NCc1ccnc(OCC2CC2)c1`, the Percent Effect was 4.11%.
On to `CCN(CC(=O)NC(C)(C)C)Cc1cccc2c1OCCO2`, for which the Percent Effect is -0.533%.
In the case of `CC(C)c1cc(C2CCN(C(=O)Cn3cncn3)CC2)[nH]n1` it was 29.2%; in that of `Cc1nc(O)cc(CN2C[C@H](NS(=O)(=O)N(C)C)[C@@H](C3CC3)C2)n1`, -5.32%; in that of `Cc1ccc(CNC(=O)NCc2nccn2C)c(OC(C)(C)C)c1`, 11.3%.
In the case of `CC(C)C[C@@H](N)C(=O)N(C)Cc1csc(C(C)C)n1` it was -10.4%; in that of `CC(CNC(=O)c1cc(Cn2cnc3ccccc32)[nH]n1)N1CCCC1` (stereo not given), -5.09%.
